# PubChem BioAssay AID449764 (Southern Research Specialized Biocontainment Screening …, 2010)
# The whole screen tested about 2,300 compounds, of which about 1,700 (74%) were called active. The rule behind the calls is not given here. The set was probably picked from earlier hits. This is one part of the list. Entries with a potency or affinity are not part of this list.
# Assay: Confirmatory growth inhibition assay, Mycobacterium tuberculosis H37Rv, absence of glycerol (AID 449764);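 note: growth read after 7 days of incubation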
# Details: no glycerol; series mostly up to 100 µM
row,SMILES,outcome
1,O=C1N/C(=N\N=C\c2ccccn2)SC1Cc1cccc(SC(F)F)c1 (configuration not stated),inactive
2,CCc1ccc(CCOc2ccc(CC3SC(=O)NC3=O)cc2)nc1 (configuration not stated),inactive
3,FC(F)(F)c1ccc(N2CCOCC2)c(Nc2nc3ccccc3n3cnnc23)c1,inactive
4,CCCCN(CCCC)c1nc(-c2ccncc2)nc2ccccc12,inactive
5,CSc1cc(-c2ccncc2)nc(-c2ccc(Cl)cc2)c1,inactive
6,O/N=C/c1ccc2ccccc2c1,inactive
7,Cc1ccc2c(c1)C(c1ccc(N3CCOCC3)cc1)=NNC(c1cccs1)=N2,inactive
8,CCc1ccc(/C=C/C(=O)c2cc(Br)ccc(=O)c2O)cc1,inactive
9,Cc1ccccc1-n1c(O)c(C=Nc2ccc3c(c2)OCO3)c(=O)[nH]c1=O,inactive
10,C=CCc1c(C)nc2ccc(C(=O)OCC)cc2c1Cl,inactive
11,CCn1c(SCC(=O)Nc2ccc3c(c2)oc2ccccc23)nnc1-c1ccc(N)cc1,inactive
12,O=S(=O)(c1ccc(Oc2ccc3oc4ccccc4c3c2)nc1)N1CCCC1,inactive
13,COc1ccc(-c2cc(O)cc(O)c2)cc1,inactive
14,CCCCOC1CC(c2ccc(OCc3ccc(OC)cc3)c(OC)c2)N(C)O1 (configuration not stated),inactive
15,CCCCCCOc1ccc(/C=C/C(=O)N2CCOCC2)cc1OC,inactive
16,O=[N+]([O-])/C=C/c1cn(Cc2ccccc2)c2ccccc12,inactive
17,Oc1ccc(/C=N/n2c3ccccc3c3ccccc32)cc1,inactive
18,Cc1ccc(Nc2nc(N)c([N+](=O)[O-])c(N3CCCC(C)C3)n2)cc1C (configuration not stated),inactive
19,Fc1cc(F)cc(Nc2nc(Cl)nc(NC3CCCC3)n2)c1,inactive
20,COc1ccc(NC(=O)ON=C2c3ccccc3-c3ccccc32)cc1,inactive
21,COc1ccc(N/C(=C2\CCCC2=O)C2CCCCC2)cc1,inactive
22,CC(C)(C)c1ccc(-c2nc3[nH]c(=O)cc(NC(=O)c4ccco4)n3n2)cc1,inactive
23,Cc1ccccc1C(=O)Nc1ccccc1C(=O)NCC(C)C,inactive
24,O=C1NCCC/C1=N\Nc1ccc(Br)cc1,inactive
25,CN1CCN(/N=C/c2c3ccccc3c(Cl)c3ccccc23)CC1,inactive
26,COc1ccccc1N1CCN(c2ccc(-c3ccccc3)nn2)CC1,inactive

row,SMILES,outcome
1,COc1cc(C)ccc1OCCOc1c(C)cc(Cl)cc1Cl,inactive
2,O=c1oc(-c2ccccc2[N+](=O)[O-])nc2ccccc12,inactive
3,Cc1noc2ncnc(Sc3ccc(Cl)cc3)c12,inactive
4,O/N=C/c1cn(-c2ccc(Cl)cc2)nn1,inactive
5,CN1CCN(c2ccc(C(=O)c3cn(-c4ccc(F)c(Cl)c4)nn3)cc2)CC1,inactive
6,Cc1ccc(Cl)cc1NC(=O)CN1CCN(S(=O)(=O)N2CCOCC2)CC1,inactive
7,Cc1ccc2[nH]c3c(c2c1)CN(C(=O)CN1CCN(c2ccccn2)CC1)CC3,inactive
8,COc1cc(CNC(=O)CCCCCCC(C)C)ccc1O,inactive
9,CCCCNC(=O)Nc1nnc(-c2ccc(OCC)cc2)o1,inactive
10,CN(C)C=Nc1ccc2nn(-c3ccccc3)nc2c1,inactive
11,O=C(Nc1ccc(Cl)cc1)N(Cc1nc2ccccc2c(=O)[nH]1)Cc1cccs1,inactive
12,CCOc1ccc(N/C(C)=C/C(=O)c2ccc3c(c2)OCCO3)cc1,inactive
13,Cc1[nH]nc(SCC(=O)NCc2ccccc2)c1[N+](=O)[O-],inactive
14,CCC(C)n1c(NC(=O)c2ccccc2)c(C#N)c2nc3ccccc3nc21 (configuration not stated),inactive
15,COc1ccc(-c2oc3ccc(-c4ccc(OC)nc4)cc3c2C#CC2(O)CCCCC2)cc1,inactive
16,Cc1cc(=O)oc2cc(OC(=O)C3CCN(C(=O)c4ccc(F)cc4)CC3)ccc12,inactive
17,CC12CN3CCN(CC(C3)/C1=N\NC(=O)Nc1cccc(Cl)c1)C2,inactive
18,Cc1ccccc1-c1nc(CN2CCC(C(=O)NCCC3=CCCCC3)CC2)c(C)o1,inactive
19,Cc1ccc2nc(SCC(=O)Nc3ccc4c(c3)CCC4)[nH]c2c1,inactive
20,CCCc1cc2c(cc1NC(=O)c1ccccc1Cl)OCO2,inactive
21,Cc1sc2nc3c4ccccc4c(NCc4ccco4)nn3c(=O)c2c1C,inactive
22,Cc1ccc(C2CN(C)C3(C(=O)Nc4ccccc43)C23COc2ccccc2C3=O)cc1 (configuration not stated),inactive
23,CCOc1ccc(N=c2scc(-c3ccccc3)n2CCO)cc1,inactive
24,CC1(C)OC(=O)C(=NNc2ccc(Cl)cc2)C(=O)O1,inactive
25,Cc1cccc(CSc2nc3c(c(-c4cccs4)c2C#N)CN(C)CC3)c1,inactive
26,CC1(C)CC(=O)c2c(O)cc(OCc3ccc(Br)cc3)cc2O1,inactive

row,SMILES,outcome
1,O=C(CNC(=O)c1ccc(Cl)cc1)c1ccc(Cl)cc1,inactive
2,COC(=O)C(Cc1ccc(OC(=O)c2ccc(C(F)(F)F)cc2)cc1)N1Cc2ccccc2C1=O (configuration not stated),inactive
3,Cc1ccsc1/C=N/Nc1ccc(F)cc1F,inactive
4,CCOC(=O)c1ccc(N=Cc2nc3ccccc3n2C)cc1,inactive
5,CC1(C)CC(=O)c2cc(C(=O)NNc3ccccc3)c(=O)n(-c3ccccc3)c2C1,inactive
6,Cn1cnnc1SCc1ccc(-c2ccc(Br)cc2)o1,inactive
7,O=C(Nc1ccc(CN2CCOCC2)cc1)c1ccc(-c2cc(Cl)ccc2Cl)o1,inactive
8,CCOC(=O)c1ccc(N=C2S/C(=C\c3cc(C)n(-c4cccnc4)c3C)C(=O)N2C)cc1,inactive
9,C(=C\c1ccccc1)/C=N/Nc1nc2ccccc2s1,inactive
10,O=C(COC(=O)C1CC2CCCC(C1)C2=O)NNC(=O)c1ccccc1F (configuration not stated),inactive
11,CC1(c2ccc(Cl)c(Cl)c2)NC(=S)N2C1NC(=S)N2c1ccccc1 (configuration not stated),inactive
12,CC(=O)Oc1c(C)cc(Cl)cc1C(=O)Nc1ccc([N+](=O)[O-])cc1Cl,inactive
13,CCCc1nc2oc(C(=O)OCC)c(N)c2c2c1COC(C)(C)C2,inactive
14,O=C1c2ccccc2C(=O)N1Nc1ccccc1,inactive
15,COc1ccc(-c2nc(NC(=O)c3[nH]c(C)c(C(C)=O)c3C)sc2C)cc1,inactive
16,CCc1noc(C)c1C(=O)Nc1nc(-c2ccc(F)cc2)c(C)s1,inactive
17,CCCCOP(=O)(OCCCC)C(Nc1ccc(C(=O)OCC)cc1)c1ccncc1 (configuration not stated),inactive
18,CCOC(=O)c1ccc(Nc2cc3ccccc3c(=O)[nH]2)cc1,inactive
19,Cc1ccc(C)c2nc(N3CCCC3)c(C#N)cc12,inactive
20,N=c1c(C(=O)NC2CCCCC2)cc2c(=O)n3ccccc3nc2n1Cc1ccc(F)cc1,inactive
21,Cc1ccc(S(=O)(=O)CNC(=S)c2ccc3ccccc3c2)cc1,inactive
22,O=C(NC1CCCCCC1)c1ccccc1-c1ccccc1,inactive
23,CCOC(=O)N1CCN(C(=O)COC(=O)C2CCN(S(=O)(=O)c3c(Cl)cccc3Cl)CC2)CC1,inactive
24,CCOc1ccccc1NC(=O)C12CC3CC(C1)CC(c1ccc(C)cc1)(C3)C2,inactive
25,COC(=O)CNC(=O)CSc1nc2sc(-c3ccccc3)cc2c(=O)n1-c1ccccc1,inactive
26,CCOc1ccc(-c2nn3c(-c4ccccc4)nnc3s2)cc1,inactive

row,SMILES,outcome
1,Cc1ccccc1-c1nc2cc(N)ccc2o1,inactive
2,CCCCCCCCCCNC(=O)C(=O)Nc1ccccn1,inactive
3,CCCCCCCCCCCCCCCC(=O)NCCO,inactive
4,O=C(/C=C/c1ccco1)Nc1cccc(-c2nc3ccccc3[nH]2)c1,inactive
5,N/C(Cc1ccc([N+](=O)[O-])cc1)=N\OC(=O)c1ccc2ccccc2c1,inactive
6,COc1ccc(OC(=O)c2cc3cc(Cl)ccc3oc2=O)cc1,inactive
7,Cc1cccc(C)c1OCC(=O)Nc1cccc(-c2nnc(-c3ccccc3)o2)c1,inactive
8,O=C(Nc1nc2c(s1)CCCC2)c1cc(-c2ccc3c(c2)OCO3)nc2ccccc12,inactive
9,Cc1cc(N2CCN(C(=O)Nc3ccccc3C#N)CC2)c2ccccc2n1,inactive
10,COc1ccc(N=N/C(=C\O)C(=O)c2cccs2)cc1,inactive
11,Cc1ccc(C(=O)O/N=C(\N)c2ccc(Br)cc2)cc1C,inactive
12,CCOCCCNS(=O)(=O)c1ccc(NC(=O)N2c3ccccc3Sc3ccccc32)cc1,inactive
13,COc1ccc(N=Cc2c(O)cc(C)oc2=O)cc1,inactive
14,COc1ccc(N=Cc2c(OC)ccc3ccccc23)cc1,inactive
15,CCOc1ccc(NC(=O)N(C2CCCCC2)C(C)c2ccncc2)cc1 (configuration not stated),inactive
16,CCOc1ccc(N=C(NC#N)SCC(=O)NC2CC2)cc1,inactive
17,CCOc1ccc(N=CC2=C(O)CC(c3ccco3)CC2=O)cc1 (configuration not stated),inactive
18,C=CCN1CC[C@]23c4c5ccc(O)c4O[C@H]2/C(=N/NC(=O)c2ccccc2)CC[C@@]3(O)[C@H]1C5,inactive
19,COc1ccc(N=Cc2c[nH][nH]c2=O)cc1,inactive
20,Cn1c(N)c(C(=O)COC(=O)c2ccc([N+](=O)[O-])o2)c(=O)n(C)c1=O,inactive
21,O=C(c1n[nH]c(=O)c2ccccc12)N1CCN(C2c3ccccc3-c3ccccc32)CC1,inactive
22,COCCN=C1Sc2nc3ccc(C)cc3cc2CN1Cc1ccco1,inactive
23,C#CCCc1cscc1/C=[N+](\[O-])c1ccc(C(=O)OCC)cc1,inactive
24,O=C(O)c1ccccc1C(=O)NNc1ccc(Cl)cc1Cl,inactive
